Compound activity (PubChem)
Compounds with a hit are over-represented: about 12% of the library has one in this group of screens.
Cycloheximide cs = counter-screen for Shiga toxin inhibitors: cycloheximide protein synthesis inhibition. cell reporter, cycloheximide protein synthesis inhibition counterscreen. max response, %. 300,000 compounds, 12% hits. AID 2314; in the data active = max response mostly above about 13%, no sharp cut-off; inactive = mostly below about 14%; note: read at 38.3 µM for the half of the compounds with a filed dose; 0% is about no effect
Lassa entry inh = blocks Lassa virus binding to or entry into cells; Potency, µM (series often up to 37.9 µM), inactives show at the top dose activity change, negative = inhibition, usual class: inhibitors; 300,000 compounds, 1.2% hits; Lassa virus pseudotype entry inhibition, cell reporter; calls by dose curve; tested in HEK293 cells; note: potency is the fitted concentration of half-maximal effect; % is set by controls: 0 for no effect and ±100 for the full control effect; nearly all actives have a fitted effect of over 50% in size
Shiga toxin inh = inhibitors of Shiga toxin in Vero cells; inhibition, % at 38.7 µM; 290,000 compounds, 9.2% hits; Vero cells, Shiga toxin protein synthesis inhibition reporter; in the data active = inhibition mostly above about 28%, no sharp cut-off; inactive = mostly below about 43%; note: 0% is about no effect
MARV entry inh = Marburg virus entry inhibition; Marburg virus pseudotyped entry inhibition, cell reporter; Potency, µM (doses to about 37.8 µM), for inactives: at the top dose activity change, negative = inhibition, most hits filed as inhibitors; 300,000 compounds, 1.8% hits; AID 540276; calls by dose curve; tested in HEK293 cells; note: potency is the fitted concentration of half-maximal effect; % is set by controls: 0 for no effect and ±100 for the full control effect
* marks the source's active call; other numbers are inactive results; ? = inconclusive; nt = no result given; + = active, no number; [ ] = remark or other dose.

SMILES	Cycloheximide cs	Lassa entry inh	Shiga toxin inh	MARV entry inh
COc1ccc(N(/N=C2\Sc3ccccc3C2=O)C(C)=O)cc1	60*	nt	+	nt
COc1cccc(/C=N/Nc2ccc([N+](=O)[O-])cn2)c1O	40*	?	91*	?
CN(C)c1ccc(CNc2ncc(Br)cc2Br)cc1	34*	6%	66*	-19%
O=C(c1ccccc1)c1ccc(-c2ccc(O)cc2)cc1	40*	?	68*	?
CC(CCN1CCc2nc(-c3ccccc3)c(-c3ccccc3)cc2C1)=NO[C@H](C)CN1CCCCc2nc(C)c(C)cc21	nt	nt	nt	25%[14.2 µM]
Cn1c(C(=O)NCc2ccc(Cl)cc2)cc2c(=O)n(C)c3ccccc3c21	nt	3%[46.1 µM]	nt	1%[46.1 µM]
CC1(CCc2ccccc2)NC(=O)N(CC(=O)N2CC(=O)Nc3ccccc32)C1=O (stereo unspecified)	7	-8%[46.1 µM]	14	16%[46.1 µM]
Cc1ccc(NC(=S)Nc2ccc3nc(-c4ccccn4)c(-c4ccccn4)nc3c2)cc1C	16*	8%	40	1%
Cc1ccc(OCc2ccc(C(=O)O)o2)c([N+](=O)[O-])c1	13*	0%	22	-22%
NC(N)=N/N=C(\N=Nc1ccccc1)c1ccc(Cl)cc1	nt	16µM*	nt	?
CCc1cccc(CC)c1NC(=O)COn1nnc2ccc(C(F)(F)F)cc21	-3	-5%	-4	?
O=[N+]([O-])c1ccc(N=Nc2c(Cl)cc(O)cc2Cl)cc1	29*	nt	111*	nt
CC(=O)N1CCN(C(=O)CSc2nc3c(cnn3-c3ccccc3)c(=O)[nH]2)CC1	38*	-5%	78*	12%
Cc1ccc(-c2nnc(SCC(=O)N/N=C/c3c(C)nn(-c4ccccc4)c3C)n2-c2ccccc2)cc1	1	?	-11	?
COC(=O)c1cc(C)nc(Sc2ccccc2N)n1	18*	4%[46.1 µM]	45*	?
CCc1c(C)c2ccc3c(c2oc1=O)CN(Cc1ccccc1)CO3	nt	22%[46.1 µM]	nt	nt
COc1ccc(COC(=O)N/N=C2\C[C@@H](O)[C@@H](O)[C@@H]3[C@@H]4C(=O)N(Cc5ccc6c(c5)OCO6)C(=O)[C@@H]4CC[C@@H]23)cc1	nt	nt	nt	4%[14.2 µM]
C/C(=N\Nc1cc(-c2ccccc2)nc(-c2ccccc2)n1)c1ccc(O)c(C)c1	20*	11%	73*	?
O=C(COC(=O)c1ccc2[nH]c3c(c2c1)CCCC3)Nc1ccccc1	16*	?	42*	-15%
O=C(NC(=S)Nc1ccc(Cl)cn1)C12CC3CC(CC(C3)C1)C2	15*	nt	46	nt
CN(C)c1cc2c(c(N(C)C)c1)C(=O)c1ccccc1C2=O	39*	22%	83	25%
COc1cc(C(CC2=C(c3ccccc3)Cc3ccccc32)NC(=O)C(F)(F)F)cc(OC)c1OC (stereo unspecified)	nt	nt	nt	8%[14.2 µM]
CCOC(=O)/C(=N\Nc1ncnc2ccccc12)c1ccc(C)cc1	18*	1.1µM*	23	?
Nc1nc(NC(=O)c2cccnc2)nn1-c1ccccc1	13	10%	12	5%
COc1cc2nc(Nc3ccc(F)cc3)nc(N)c2cc1OC	17*	17%[46.1 µM]	9	?
SMILES	Cycloheximide cs	Lassa entry inh	Shiga toxin inh	MARV entry inh
CC(C)CC(=O)Nc1ncc([N+](=O)[O-])s1	41*	15%[46.1 µM]	84*	?
Cc1cccc(NC2=C(NC(=O)c3ccccc3)C(=O)c3ccccc3C2=O)c1	14*	-11%	30	19%
COc1cc(S(=O)(=O)N2CCN(C(=O)c3ccco3)CC2)ccc1Cl	-2	nt	nt	nt
CC1Cc2cc(/C(O)=C3/C(=O)C(=O)N(CCN4CCOCC4)C3c3cccc(Cl)c3)ccc2O1 (stereo unspecified)	-1	3%	66	22%
CC(C)c1ccc(CNc2ccc([N+](=O)[O-])cn2)cc1	55*	?	74*	?
CCOCCCn1c(=N)c(C(=O)NCc2cccnc2)cc2c(=O)n3ccccc3nc21	nt	10%[46.1 µM]	nt	?
O=C(N/N=C/c1cccnc1)c1cccc(Br)c1	17*	nt	34	nt
CCCCNc1nc2cccnc2s1	22*	nt	62*	nt
O=C(Nc1cc(C(F)(F)F)ccc1N1CCOCC1)c1ccc2ccccc2n1	23*	?	76	14%
Cc1ccc(CNC(=O)C2CCCN2S(=O)(=O)c2ccc(Cl)cc2)cc1 (stereo unspecified)	-2	nt	nt	nt
CC(NC(=O)c1cc2ccccc2o1)c1ccccc1 (stereo unspecified)	-3	?	10	nt
O=C(COC(=O)c1cccs1)NCc1ccco1	-2	?	39	?
O=C(N/N=C/c1cccc(OC(=O)c2ccco2)c1)c1ccc(F)cc1	64*	-19%	26*	6%
O=Cc1cccc(OC(=O)/C=C/c2ccco2)c1	52*	nt	80*	nt
Cc1cccc(Nc2nc3ccccc3s2)c1C	49*	?	100*	?
Cc1oc(-c2ccccc2Cl)nc1CN1CCCCC1c1cccnc1 (stereo unspecified)	-2	nt	-5	nt
CC(C)(C)c1ccc(C(=O)NC(=S)N2CCCCCC2)cc1	20*	nt	35	nt
Cc1ccc(Oc2ccccc2NC(=O)CSCC(=O)Nc2cc(C)on2)cc1	nt	?	nt	13µM*
COC(=O)[C@@H]1CC[C@H](C)[C@@H](c2ccc(C)cc2)N1C(=O)c1ccc(C=NO[C@@H](C)c2cn([C@H](CO)Cc3ccccc3)nn2)cc1	nt	-7%[14.3 µM]	nt	5%[14.2 µM]
Cc1ccc(-c2cc(-c3ccc4c(c3)NC(=O)CO4)nc3c2COc2ccc(C)cc2-3)cc1	nt	-4%[46.1 µM]	nt	-7%[46.1 µM]
Cc1ccccc1NCc1ccc([N+](=O)[O-])s1	14*	-18%	-1	-4%
COc1cc(Cl)ccc1OCc1cc(C(=O)N(C)CC2CCCCO2)no1 (stereo unspecified)	40*	nt	88*	nt
CCCc1[nH]n(-c2nc3ccccc3s2)c(=O)c1C=NCCCOC	22	nt	37	nt
Cc1ccccc1OCc1nc(-c2ccc(NC(=O)c3ccc4c(c3)OCO4)cc2)no1	15	-25%	20	?
O=C(COc1ccccc1)Nc1nnc(SCc2cc(=O)c3ccccc3[nH]2)s1	nt	5%[46.1 µM]	nt	nt
SMILES	Cycloheximide cs	Lassa entry inh	Shiga toxin inh	MARV entry inh
CN(CCCC1CCCC1)C(=O)c1cc(COc2ccc(F)c(F)c2)on1	12	nt	10	nt
Nc1nc(SCc2ccc(Cl)cc2)ns1	38*	14%	68*	3%
BrC(=C\c1ccccc1)/C=N/N1CCN(c2ccccn2)CC1	40*	1%	38*	-5%
Cc1ccc(NC(=S)N2CCC(N(C)CC3CCCO3)CC2)c(C)c1 (stereo unspecified)	-5	-13%	12	15%
O=C(Nc1cccc(-c2cc3ccccc3oc2=O)c1)c1ccc(Br)o1	-2	?	-2	11%
COC(=O)c1sccc1NC(=S)Nc1ccccc1	-6	2%	-2	5%
COC(=O)Cn1ncc2c3ccccc3n(C)c2c1=O	25*	21%	43*	?
COc1ccccc1CNC(=O)CCCc1nnc2n(CC(C)C)c(=O)c3sccc3n12	nt	-19%[46.1 µM]	nt	nt
CN(C)CC1C2CCC(C2)C1O (stereo unspecified)	nt	-2%[46.1 µM]	nt	-1%[46.1 µM]
CNC(=O)COc1ncnc2sccc12	13	5%	-2	?
COc1ccc(C(=O)/C=C2/C(=O)Nc3ccccc32)cc1	21*	nt	58*	nt
Cn1/c(=N/N=C/c2ccc(Cl)c([N+](=O)[O-])c2)sc2ccccc21	9	?	-5	19%
Cc1cc(N2CCN(C)CC2)nc2ccc(NC(=O)c3ccccc3F)cc12	37*	?	72*	?
Cc1occc1C(=O)N/N=C/c1cccc2ccccc12	44*	nt	87*	?
CSc1ccc(/C=N/n2c(Cc3ccc(Br)cc3)n[nH]c2=S)cc1	0	?	-2	25%[46.1 µM]
COc1ccc(OC)c(C(=O)COC(=O)c2cccnc2Cl)c1	10	nt	18	nt
